Holding throughout (experiment): DAPPL (digital affinity profiling via proximity ligation, sequencing); 10 mM Tris-HCl pH 7.5, 50 mM NaCl, 1 mM DTT, 4% glycerol, room temperature, 30 min; GST-TFs on glutathione beads, 16-mer random dsDNA library, 0.1% formaldehyde crosslink after washing; high values mean tight binding
One experiment concerns the target T1, FEV (Homo sapiens, UniProt Q99581 1-238).
T1 sequence: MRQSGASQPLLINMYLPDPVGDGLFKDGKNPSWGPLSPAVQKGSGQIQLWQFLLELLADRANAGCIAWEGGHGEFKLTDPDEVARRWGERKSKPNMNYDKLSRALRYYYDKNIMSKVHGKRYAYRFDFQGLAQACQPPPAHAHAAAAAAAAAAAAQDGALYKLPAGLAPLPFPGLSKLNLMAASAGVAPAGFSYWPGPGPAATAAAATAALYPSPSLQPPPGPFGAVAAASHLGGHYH
Conditions: protein: recombinant; tags: N-terminal GST; dsDNA, one strand shown. A digest of the protocol: (§1)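 Pools were built from human transcription factors expressed in yeast as GST fusions, captured on glutathione beads and DNA-barcoded, along with a tag-only sample. Incubation with 200 nmole of a 16-mer random double-stranded DNA library lasted 30 min at room temperature in Tris/NaCl/DTT/glycerol buffer, and was followed by washing, 0.1% formaldehyde crosslinking, proximity ligation, PCR amplification and Illumina NextSeq500 sequencing. Binding signal is the quotient of each hexamer's read frequency for a factor and its frequency for the tag-only sample.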

Another experiment addresses ETV5 (Homo sapiens, UniProt P41161 1-510). The conditions noted are these: protein: recombinant; tags: N-terminal GST; dsDNA, one strand shown. A digest of the protocol:
as §1

The target in the next experiment is HSF1 (Homo sapiens, UniProt Q00613 1-529). Conditions: protein: recombinant; tags: N-terminal GST; chain copies: 3; dsDNA, one strand shown. In outline:
as §1

The target in another experiment is T2, SPIC (Homo sapiens, UniProt Q8N5J4 1-248).
T2 sequence: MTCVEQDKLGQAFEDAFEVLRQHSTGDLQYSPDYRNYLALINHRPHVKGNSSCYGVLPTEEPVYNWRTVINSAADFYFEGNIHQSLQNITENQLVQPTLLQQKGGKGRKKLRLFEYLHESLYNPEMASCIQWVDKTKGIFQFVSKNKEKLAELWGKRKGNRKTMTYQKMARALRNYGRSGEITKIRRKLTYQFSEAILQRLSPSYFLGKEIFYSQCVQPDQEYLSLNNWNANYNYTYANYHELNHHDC
The conditions noted are these: protein: recombinant; tags: N-terminal GST; dsDNA, one strand shown. In outline:
as §1

The next experiment concerns the target ELF4 (Homo sapiens, UniProt Q99607 1-663). The conditions noted are these: protein: recombinant; tags: N-terminal GST; dsDNA, one strand shown. In outline: as §1
The target in another experiment is T3, ELK4 (Homo sapiens, UniProt P28324-2 1-405).
T3 sequence: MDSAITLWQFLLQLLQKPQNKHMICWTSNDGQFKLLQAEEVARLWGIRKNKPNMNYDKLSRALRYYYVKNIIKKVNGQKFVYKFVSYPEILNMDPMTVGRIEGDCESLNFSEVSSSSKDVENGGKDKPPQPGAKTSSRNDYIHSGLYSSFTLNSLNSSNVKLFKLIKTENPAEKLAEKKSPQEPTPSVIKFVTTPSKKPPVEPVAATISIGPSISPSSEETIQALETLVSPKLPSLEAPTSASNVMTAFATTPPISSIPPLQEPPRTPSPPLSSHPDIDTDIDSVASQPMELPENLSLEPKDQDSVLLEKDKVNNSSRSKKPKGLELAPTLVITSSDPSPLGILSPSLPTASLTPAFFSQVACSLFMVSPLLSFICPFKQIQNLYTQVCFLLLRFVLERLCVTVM
Conditions: protein: recombinant; tags: N-terminal GST; dsDNA, one strand shown. A digest of the protocol: as §1

Another experiment addresses T4, ETV2 (Homo sapiens, UniProt O00321 1-342).
T4 sequence: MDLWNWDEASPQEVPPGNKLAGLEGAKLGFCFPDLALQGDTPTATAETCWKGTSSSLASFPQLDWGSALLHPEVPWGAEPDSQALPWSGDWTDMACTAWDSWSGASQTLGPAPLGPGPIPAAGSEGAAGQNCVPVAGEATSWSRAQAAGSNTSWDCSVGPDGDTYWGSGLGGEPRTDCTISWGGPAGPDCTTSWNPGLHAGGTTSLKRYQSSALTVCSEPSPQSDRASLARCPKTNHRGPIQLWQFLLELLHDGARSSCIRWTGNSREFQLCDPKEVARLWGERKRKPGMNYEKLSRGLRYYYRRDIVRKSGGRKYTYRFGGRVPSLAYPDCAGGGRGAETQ
Conditions: protein: recombinant; tags: N-terminal GST; dsDNA, one strand shown. In outline:
as §1

In a further experiment the target is T5, ELF3 (Homo sapiens, UniProt P78545 1-371).
T5 sequence: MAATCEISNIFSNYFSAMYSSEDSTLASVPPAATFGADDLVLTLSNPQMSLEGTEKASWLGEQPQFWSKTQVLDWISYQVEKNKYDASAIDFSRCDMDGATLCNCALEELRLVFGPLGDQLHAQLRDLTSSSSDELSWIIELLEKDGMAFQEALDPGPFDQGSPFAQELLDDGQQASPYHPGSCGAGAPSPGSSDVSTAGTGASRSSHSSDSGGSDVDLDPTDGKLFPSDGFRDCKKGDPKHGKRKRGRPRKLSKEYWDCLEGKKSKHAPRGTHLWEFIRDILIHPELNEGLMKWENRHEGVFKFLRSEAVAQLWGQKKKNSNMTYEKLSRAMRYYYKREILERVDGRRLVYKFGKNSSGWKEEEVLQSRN
The conditions noted are these: protein: recombinant; tags: N-terminal GST; dsDNA, one strand shown. A digest of the protocol:
as §1

The target of another experiment is CRX (Homo sapiens, UniProt O43186 1-299). The conditions noted are these: protein: recombinant; tags: N-terminal GST; dsDNA, one strand shown. In outline:
as §1

For a further experiment, the target named is ETV1 (Homo sapiens, UniProt P50549 1-477). The conditions noted are these: protein: recombinant; tags: N-terminal GST; dsDNA, one strand shown. A digest of the protocol: as §1
For the next experiment, the target named is T6, ERF (Homo sapiens, UniProt P50548 1-548).
T6 sequence: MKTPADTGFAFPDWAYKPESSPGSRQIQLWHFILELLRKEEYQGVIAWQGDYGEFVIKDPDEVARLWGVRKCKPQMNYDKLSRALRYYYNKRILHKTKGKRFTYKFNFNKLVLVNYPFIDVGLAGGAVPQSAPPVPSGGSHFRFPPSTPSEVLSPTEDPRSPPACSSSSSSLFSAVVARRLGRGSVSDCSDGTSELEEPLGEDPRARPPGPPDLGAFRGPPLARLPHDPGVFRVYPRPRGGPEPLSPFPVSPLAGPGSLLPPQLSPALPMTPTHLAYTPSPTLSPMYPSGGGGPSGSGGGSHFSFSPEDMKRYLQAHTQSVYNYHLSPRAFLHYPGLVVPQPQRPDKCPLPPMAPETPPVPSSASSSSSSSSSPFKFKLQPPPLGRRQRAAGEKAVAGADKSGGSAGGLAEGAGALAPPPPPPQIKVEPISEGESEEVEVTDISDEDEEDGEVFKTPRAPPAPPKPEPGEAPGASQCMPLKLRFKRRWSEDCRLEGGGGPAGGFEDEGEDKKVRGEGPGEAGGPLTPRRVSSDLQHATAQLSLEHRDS
The conditions noted are these: protein: recombinant; tags: N-terminal GST; dsDNA, one strand shown. In outline:
as §1

In the next experiment the target is T7, ETV3L (Homo sapiens, UniProt Q6ZN32 1-361).
T7 sequence: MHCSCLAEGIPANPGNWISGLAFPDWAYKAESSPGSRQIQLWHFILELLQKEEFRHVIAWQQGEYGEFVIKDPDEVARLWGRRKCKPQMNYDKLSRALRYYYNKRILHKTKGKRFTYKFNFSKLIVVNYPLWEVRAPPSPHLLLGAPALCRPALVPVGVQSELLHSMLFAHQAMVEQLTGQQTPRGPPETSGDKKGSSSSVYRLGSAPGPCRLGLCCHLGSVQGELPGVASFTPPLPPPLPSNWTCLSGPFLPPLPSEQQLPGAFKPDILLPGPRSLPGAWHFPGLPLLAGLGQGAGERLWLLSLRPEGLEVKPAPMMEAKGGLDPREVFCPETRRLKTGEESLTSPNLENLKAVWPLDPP
Conditions: protein: recombinant; tags: N-terminal GST; dsDNA, one strand shown. In outline:
as §1

A further experiment deals with T8, ETS2 (Homo sapiens, UniProt P15036 1-469).
T8 sequence: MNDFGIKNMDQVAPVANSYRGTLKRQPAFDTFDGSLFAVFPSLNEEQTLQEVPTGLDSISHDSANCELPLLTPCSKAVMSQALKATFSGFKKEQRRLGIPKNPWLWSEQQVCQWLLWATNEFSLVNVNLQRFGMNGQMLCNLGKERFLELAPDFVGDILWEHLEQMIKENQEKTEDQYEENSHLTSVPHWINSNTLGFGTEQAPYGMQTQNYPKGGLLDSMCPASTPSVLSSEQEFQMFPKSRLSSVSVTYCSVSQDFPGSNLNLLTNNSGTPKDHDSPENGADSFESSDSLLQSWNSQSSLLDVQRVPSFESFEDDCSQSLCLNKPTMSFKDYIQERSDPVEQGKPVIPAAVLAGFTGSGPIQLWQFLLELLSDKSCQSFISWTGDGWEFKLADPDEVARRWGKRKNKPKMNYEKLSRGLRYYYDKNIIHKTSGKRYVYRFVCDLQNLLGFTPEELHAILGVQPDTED
The conditions noted are these: protein: recombinant; tags: N-terminal GST; dsDNA, one strand shown. A digest of the protocol:
as §1

Another experiment has as its target T9, SPDEF (Homo sapiens, UniProt O95238 1-335).
T9 sequence: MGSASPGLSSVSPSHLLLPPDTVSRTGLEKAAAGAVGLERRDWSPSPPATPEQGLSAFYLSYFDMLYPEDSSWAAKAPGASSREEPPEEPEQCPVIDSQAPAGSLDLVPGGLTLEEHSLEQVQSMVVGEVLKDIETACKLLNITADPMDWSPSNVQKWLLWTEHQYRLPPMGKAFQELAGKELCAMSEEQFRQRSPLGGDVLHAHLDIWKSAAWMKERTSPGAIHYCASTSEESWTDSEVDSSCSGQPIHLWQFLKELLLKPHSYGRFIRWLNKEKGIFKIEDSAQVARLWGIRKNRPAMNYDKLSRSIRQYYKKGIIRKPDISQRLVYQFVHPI
Conditions: protein: recombinant; tags: N-terminal GST; dsDNA, one strand shown. In outline:
as §1

The target of another experiment is T10, ETV7 (Homo sapiens, UniProt Q9Y603 1-341).
T10 sequence: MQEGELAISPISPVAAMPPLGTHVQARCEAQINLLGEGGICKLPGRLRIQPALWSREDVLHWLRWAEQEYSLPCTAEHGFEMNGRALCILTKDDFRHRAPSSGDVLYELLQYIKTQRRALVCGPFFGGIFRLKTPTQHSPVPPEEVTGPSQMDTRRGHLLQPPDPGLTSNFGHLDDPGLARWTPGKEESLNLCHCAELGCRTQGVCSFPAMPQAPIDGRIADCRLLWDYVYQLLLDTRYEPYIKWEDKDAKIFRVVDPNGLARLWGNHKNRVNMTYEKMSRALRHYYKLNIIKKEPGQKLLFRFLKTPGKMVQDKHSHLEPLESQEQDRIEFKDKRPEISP
The conditions noted are these: protein: recombinant; tags: N-terminal GST; dsDNA, one strand shown. In outline:
as §1

The target of another experiment is T11, ELF5 (Homo sapiens, UniProt Q9UKW6-2 1-255).
T11 sequence: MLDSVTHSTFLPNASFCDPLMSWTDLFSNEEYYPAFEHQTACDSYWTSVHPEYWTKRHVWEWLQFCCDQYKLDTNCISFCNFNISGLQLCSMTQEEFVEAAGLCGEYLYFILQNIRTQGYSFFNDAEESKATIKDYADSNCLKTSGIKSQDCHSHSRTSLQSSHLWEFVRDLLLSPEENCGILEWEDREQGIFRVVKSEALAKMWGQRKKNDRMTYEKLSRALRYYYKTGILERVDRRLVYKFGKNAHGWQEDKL
Conditions: protein: recombinant; tags: N-terminal GST; dsDNA, one strand shown. A digest of the protocol:
as §1

The target of the next experiment is T12, ETV3 (Homo sapiens, UniProt P41162-2 1-143).
T12 sequence: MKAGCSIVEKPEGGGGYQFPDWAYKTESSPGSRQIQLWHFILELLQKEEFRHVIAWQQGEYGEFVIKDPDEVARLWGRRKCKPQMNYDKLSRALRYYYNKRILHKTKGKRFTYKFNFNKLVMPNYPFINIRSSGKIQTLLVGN
The conditions noted are these: protein: recombinant; tags: N-terminal GST; dsDNA, one strand shown. A digest of the protocol:
as §1

For another experiment, the target named is ETV6 (Homo sapiens, UniProt P41212 1-452). The conditions noted are these: protein: recombinant; tags: N-terminal GST; dsDNA, one strand shown. In outline: as §1
ETV6, sequence (P41212 whole entry): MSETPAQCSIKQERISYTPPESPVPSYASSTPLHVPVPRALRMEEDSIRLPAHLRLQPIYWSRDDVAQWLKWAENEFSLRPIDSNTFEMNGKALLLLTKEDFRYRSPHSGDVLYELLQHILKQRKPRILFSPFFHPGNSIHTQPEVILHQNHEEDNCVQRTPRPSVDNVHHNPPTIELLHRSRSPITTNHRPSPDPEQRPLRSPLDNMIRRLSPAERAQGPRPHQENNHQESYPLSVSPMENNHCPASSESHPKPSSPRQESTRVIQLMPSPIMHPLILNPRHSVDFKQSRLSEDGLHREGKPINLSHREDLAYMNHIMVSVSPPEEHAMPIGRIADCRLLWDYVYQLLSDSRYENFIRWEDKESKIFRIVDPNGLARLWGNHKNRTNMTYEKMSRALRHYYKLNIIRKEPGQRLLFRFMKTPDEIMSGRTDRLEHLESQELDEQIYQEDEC

ELF4, sequence (Q99607 whole entry): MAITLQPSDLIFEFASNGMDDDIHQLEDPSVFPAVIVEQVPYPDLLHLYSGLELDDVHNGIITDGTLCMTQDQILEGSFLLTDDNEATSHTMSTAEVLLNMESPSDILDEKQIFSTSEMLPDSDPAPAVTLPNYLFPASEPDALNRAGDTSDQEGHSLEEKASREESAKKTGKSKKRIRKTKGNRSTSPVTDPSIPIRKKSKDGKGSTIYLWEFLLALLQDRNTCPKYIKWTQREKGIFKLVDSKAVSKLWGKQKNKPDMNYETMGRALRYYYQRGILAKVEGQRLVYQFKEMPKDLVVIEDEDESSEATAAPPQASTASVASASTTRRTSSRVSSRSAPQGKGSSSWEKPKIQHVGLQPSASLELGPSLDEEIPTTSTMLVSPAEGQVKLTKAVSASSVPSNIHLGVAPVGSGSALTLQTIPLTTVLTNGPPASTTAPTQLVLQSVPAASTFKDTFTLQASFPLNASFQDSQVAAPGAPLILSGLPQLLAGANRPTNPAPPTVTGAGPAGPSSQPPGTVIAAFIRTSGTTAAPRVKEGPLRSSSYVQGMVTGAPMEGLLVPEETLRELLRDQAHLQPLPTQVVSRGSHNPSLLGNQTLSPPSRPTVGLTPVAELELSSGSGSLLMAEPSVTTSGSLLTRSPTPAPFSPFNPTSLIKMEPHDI
HSF1, sequence (Q00613 whole entry): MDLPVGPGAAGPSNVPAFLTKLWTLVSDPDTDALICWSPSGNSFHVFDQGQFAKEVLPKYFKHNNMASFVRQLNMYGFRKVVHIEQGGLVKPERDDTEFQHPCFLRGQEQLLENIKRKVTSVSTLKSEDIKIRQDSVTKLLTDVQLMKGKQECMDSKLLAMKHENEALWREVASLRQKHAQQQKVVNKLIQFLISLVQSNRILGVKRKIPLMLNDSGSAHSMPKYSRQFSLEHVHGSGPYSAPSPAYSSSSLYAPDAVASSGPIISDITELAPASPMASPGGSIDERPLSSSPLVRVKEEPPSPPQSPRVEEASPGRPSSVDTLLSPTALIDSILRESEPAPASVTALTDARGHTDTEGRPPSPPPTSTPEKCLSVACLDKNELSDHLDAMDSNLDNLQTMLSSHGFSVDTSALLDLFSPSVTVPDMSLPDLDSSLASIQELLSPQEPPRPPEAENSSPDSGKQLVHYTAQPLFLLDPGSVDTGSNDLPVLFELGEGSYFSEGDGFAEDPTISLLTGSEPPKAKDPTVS
ETV5, sequence (P41161 whole entry): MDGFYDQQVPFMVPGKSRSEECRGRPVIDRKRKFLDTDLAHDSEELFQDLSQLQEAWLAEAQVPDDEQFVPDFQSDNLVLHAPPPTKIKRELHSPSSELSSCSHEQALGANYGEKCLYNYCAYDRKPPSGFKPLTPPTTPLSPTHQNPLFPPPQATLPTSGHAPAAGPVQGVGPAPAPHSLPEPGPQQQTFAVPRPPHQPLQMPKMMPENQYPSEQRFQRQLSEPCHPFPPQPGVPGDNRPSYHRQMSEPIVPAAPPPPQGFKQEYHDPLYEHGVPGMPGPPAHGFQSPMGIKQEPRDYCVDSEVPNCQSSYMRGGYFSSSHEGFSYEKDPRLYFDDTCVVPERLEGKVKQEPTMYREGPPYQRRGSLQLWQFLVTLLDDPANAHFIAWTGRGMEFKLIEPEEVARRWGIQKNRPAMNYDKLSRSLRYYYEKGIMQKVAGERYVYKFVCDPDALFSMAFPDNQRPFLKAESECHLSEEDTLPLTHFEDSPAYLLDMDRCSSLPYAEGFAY
ETV1, sequence (P50549 whole entry): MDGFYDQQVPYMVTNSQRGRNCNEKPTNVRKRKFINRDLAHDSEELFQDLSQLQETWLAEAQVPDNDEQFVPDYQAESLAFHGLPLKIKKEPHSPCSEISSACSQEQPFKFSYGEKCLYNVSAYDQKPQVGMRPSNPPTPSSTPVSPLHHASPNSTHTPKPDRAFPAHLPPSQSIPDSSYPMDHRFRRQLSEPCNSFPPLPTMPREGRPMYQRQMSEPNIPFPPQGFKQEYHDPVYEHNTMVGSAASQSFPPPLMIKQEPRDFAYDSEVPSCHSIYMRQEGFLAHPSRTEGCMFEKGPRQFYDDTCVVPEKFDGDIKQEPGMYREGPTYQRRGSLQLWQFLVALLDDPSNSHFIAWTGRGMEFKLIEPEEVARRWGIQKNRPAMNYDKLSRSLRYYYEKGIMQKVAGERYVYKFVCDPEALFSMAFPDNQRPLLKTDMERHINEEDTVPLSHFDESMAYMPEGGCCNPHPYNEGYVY
CRX, sequence (O43186 whole entry): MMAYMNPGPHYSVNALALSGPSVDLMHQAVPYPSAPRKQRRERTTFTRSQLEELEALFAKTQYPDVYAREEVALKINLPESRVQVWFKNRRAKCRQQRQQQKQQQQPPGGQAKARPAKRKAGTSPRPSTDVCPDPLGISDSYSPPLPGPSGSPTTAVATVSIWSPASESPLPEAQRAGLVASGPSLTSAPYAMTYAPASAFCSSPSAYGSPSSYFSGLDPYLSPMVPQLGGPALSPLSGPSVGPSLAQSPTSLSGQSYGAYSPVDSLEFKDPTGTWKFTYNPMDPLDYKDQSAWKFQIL

Consider ATCCGG, for which the binding signal was 4.68 fold enrichment (6-mer frequency, TF over GST control) with FEV; 2.87 fold enrichment (6-mer frequency, TF over GST control) in the experiment with ETV5; 1.31 fold enrichment (6-mer frequency, TF over GST control) with HSF1; 2.35 fold enrichment (6-mer frequency, TF over GST control) with SPIC; 2.17 fold enrichment (6-mer frequency, TF over GST control) with ELF4; 2.1 fold enrichment (6-mer frequency, TF over GST control) with ELK4. In addition, the binding signal in the experiment with ETV2 is 2.6 fold enrichment (6-mer frequency, TF over GST control); with ELF3, 2.31 fold enrichment (6-mer frequency, TF over GST control); with CRX, 1.48 fold enrichment (6-mer frequency, TF over GST control); with ETV1, 2.66 fold enrichment (6-mer frequency, TF over GST control); in the experiment with ERF, 2.34 fold enrichment (6-mer frequency, TF over GST control); in the experiment with ETV3L, 2.49 fold enrichment (6-mer frequency, TF over GST control). In addition, the binding signal with ETS2 was 2.66 fold enrichment (6-mer frequency, TF over GST control); with SPDEF, 4.67 fold enrichment (6-mer frequency, TF over GST control); with ETV7, 2.25 fold enrichment (6-mer frequency, TF over GST control); with ELF5 it was 3.06 fold enrichment (6-mer frequency, TF over GST control); with ETV3, 2.9 fold enrichment (6-mer frequency, TF over GST control); with ETV6, 2.37 fold enrichment (6-mer frequency, TF over GST control).

The record behind these values is publication PMC7862700, “An all-to-all approach to the identification of sequence-specific readers for epigenetic DNA modifications on cytosine”.
